From PubChem
The list is not random: actives were taken first. Their share in the collection is about 2.4%.
APOBEC3A inh – APOBEC3A ssDNA deaminase inhibitors, primary screen, selectivity assay for APOBEC3G inhibitor project, biochemical, FAM/TAMRA oligo cleavage fluorescence | DNA dC->dU-editing enzyme APOBEC-3A (Homo sapiens), P31941 | recombinant A3A, FAM/TAMRA ssDNA deamination fluorescence | inhibition, % at 20 µM | actives 0.41% (n = 330,000) | AID 493011, 2011;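 active = at least 40% inhibition at 20 µM here, with at most 30% in a related deaminase screen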
Target sequence (P31941 whole entry, looked up): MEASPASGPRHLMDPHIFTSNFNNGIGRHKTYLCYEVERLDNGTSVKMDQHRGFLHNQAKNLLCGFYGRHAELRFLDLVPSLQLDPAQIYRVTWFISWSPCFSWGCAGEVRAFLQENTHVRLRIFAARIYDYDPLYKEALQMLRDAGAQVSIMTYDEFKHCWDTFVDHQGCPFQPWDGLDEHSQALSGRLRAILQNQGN
Yeast superoxide – reduction of superoxide in aged yeast, primary screen, HTS; S. cerevisiae aged cells, superoxide DHE fluorescence; stronger effect = lower value; superoxide response (% of plate mean), % at 10 µM; actives 0.18% (n = 330,000);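 active = superoxide response under a set limit, about three screen SD below normal, cut at about 65% in these data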;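 also: yeast aged for seven days with compound at 30 °C before DHE staining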
PfM18AAP inh – PfM18AAP inhibitors, malaria aminopeptidase, primary screen, biochemical, QFRET, recombinant enzyme; actives 1.2% (n = 290,000); M18 aspartyl aminopeptidase (Plasmodium falciparum 3D7); AID 1822, 2009; inhibition, % at 7.35 µM; H-Glu-NHMec fluorogenic cleavage;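 active = inhibition above the campaign mean inhibition over all tested compounds plus 3 SD, cut at about 28% in these data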
PfG6PD inh – PfG6PD enzyme inhibitors, primary screen, biochemical, fluorescence intensity, uHTS; glucose-6-phosphate dehydrogenase-6-phosphogluconolactonase (Plasmodium falciparum 3D7); PfGluPho enzyme, NADPH resazurin-diaphorase fluorescence; inhibition, % at 20 µM; actives 0.78% (n = 350,000); AID 504690, 2011;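 active = inhibition reaching at least a set limit at 20 µM in the primary screen, cut at about 59% in these data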
A3G deaminase – APOBEC3G DNA deaminase inhibitors, primary screen, biochemical, fluorescence, single-stranded DNA substrate, uHTS; DNA dC->dU-editing enzyme APOBEC-3G (Homo sapiens), Q9HC16; recombinant A3G, ssDNA deamination FAM/TAMRA fluorescence; inhibition, % at 20 µM; actives 0.28% (n = 330,000); AID 493012, 2011;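 active = inhibition of at least 40% at 20 µM, with no more than 30% in the related APOBEC3A deaminase screen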
Target sequence (Q9HC16 whole entry, looked up): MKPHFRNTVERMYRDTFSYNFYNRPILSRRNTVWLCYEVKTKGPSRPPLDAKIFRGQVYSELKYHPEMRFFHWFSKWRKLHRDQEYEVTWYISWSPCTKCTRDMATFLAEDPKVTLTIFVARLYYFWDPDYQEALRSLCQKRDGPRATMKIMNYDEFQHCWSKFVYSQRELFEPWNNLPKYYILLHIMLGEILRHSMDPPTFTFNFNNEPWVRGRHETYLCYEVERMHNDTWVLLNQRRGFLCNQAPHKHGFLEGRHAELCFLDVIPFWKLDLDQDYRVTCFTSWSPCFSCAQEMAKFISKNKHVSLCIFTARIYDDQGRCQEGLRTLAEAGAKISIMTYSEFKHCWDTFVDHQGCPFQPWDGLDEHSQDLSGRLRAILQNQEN
A3A conf – APOBEC3A deaminase inhibitors, retest, confirmation, selectivity assay for APOBEC3G inhibitor project, biochemical, single concentration, fluorescence readout | shares compounds with APOBEC3A inh | recombinant A3A, ssDNA deaminase UDG fluorescence assay | inhibition, % at 20 µM | actives 63% (n = 1,400) | AID 493151, 2011;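 active = inhibition reaching a set limit, 80% of the first screen's cutoff, at 20 µM in any replicate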
UDG ctr A3A – E. coli UDG inhibitors, confirmation, counter-screen for APOBEC3A inhibitor project, biochemical, single concentration, fluorescence, FAM/TAMRA oligo. 1,000 tested, under 10 active. UDG counterscreen, FAM/TAMRA uracil oligo fluorescence. shares compounds with APOBEC3A inh. inhibition, % at 20 µM; call rule not given here
Numbers stand for hits; – = inactive; · = no result shown.

SMILES | APOBEC3A inh | Yeast superoxide | PfM18AAP inh | PfG6PD inh | A3G deaminase | A3A conf | UDG ctr A3A
O=C(C=Cc1ccccc1)c1ccc([N+](=O)[O-])cc1 | · | · | · | – | · | · | ·
Cc1cc(C=O)c(C)n1-c1cc(C(=O)O)cc(C(=O)O)c1 | 64 | – | – | – | – | 64 | –
COc1ccc(NC(=O)c2ccc(-n3cccn3)c([N+](=O)[O-])c2)cc1 | – | – | – | – | – | · | ·
CCOC(=O)c1ccc2c(c1)n(CCO)c(C)[n+]2CC | 43 | – | – | – | – | 82 | –
O=C(CS(=O)(=O)c1c[nH]c2ccccc12)Nc1ccc(F)cc1 | – | – | – | – | – | · | ·
CCOc1ccc(-n2c(SCc3cc(=O)oc4cc(C)ccc34)nnc2-c2cccnc2)cc1 | – | – | – | – | – | · | ·
CCCCn1c(N)c(N(CCOC)C(=O)c2cc(-c3ccc(OC)c(OC)c3)nc3ccccc23)c(=O)[nH]c1=O | 51.9 | – | · | – | – | 39.9 | –
CN1CCSc2ccc(C(=O)Nc3ccc(Cl)cc3)cc21 | – | – | – | – | – | · | ·
CCOC(=O)c1c(-c2ccncc2)csc1N | – | – | – | – | – | · | ·
CCC(C)N(C(=O)c1csnn1)C(C(=O)NC1CCCC1)c1c(F)cccc1Cl (stereo unspecified) | – | – | – | – | – | · | ·
NS(=O)(=O)c1ccc(CCNC(=O)CCS(=O)(=O)c2ccc(Br)cc2)cc1 | 45.7 | – | – | – | – | 40.3 | ·
CC(=O)Nc1ccc(C(=O)NC2CCSc3ccccc32)cc1 (stereo unspecified) | 45 | – | – | – | – | – | ·
C[C@@H]1[C@H](O)C[C@@]23COC(=O)C2=CCCC3[C@@]1(C)CCC1COC(=O)C1 (stereo partly specified) | – | – | · | – | – | · | ·
O=[N+]([O-])c1ccc(S(=O)(=O)NCC(c2ccco2)N2CCc3ccccc3C2)cc1 (stereo unspecified) | 76.9 | – | · | – | – | – | –
C[N+]1(CCCOC(=O)C2(c3ccccc3)CCCC2)CCOCC1 | 85 | – | – | – | – | 69 | –
Cc1ccc(/C=C2\SC(N)=NC2=O)s1 | 56 | – | – | – | – | – | –
COc1ccc(-c2nnc(SCC(=O)Nc3ccc(C)cc3)n2C)cc1 | – | – | – | – | – | · | ·
O=Cc1cn(-c2ccccc2)nc1-c1ccccc1 | – | – | – | – | – | · | ·
COc1cc(/C=C/c2cc[n+](C)cc2)ccc1OCC(=O)Nc1ccccc1 | 66 | – | – | – | – | 79 | –
COc1cc(-c2nnc(COC(=O)c3ccc(C)o3)o2)cc(OC)c1OC | – | – | · | – | – | · | ·
CC(=O)NCCn1c(SCc2cccc([N+](=O)[O-])c2)nc2ccccc2c1=O | – | – | – | – | – | · | ·
CCN1/C(=C/C=C/c2oc3ccc(-c4ccccc4)cc3[n+]2CC)Oc2ccc(-c3ccccc3)cc21 | – | – | – | – | – | · | ·
CC(=O)OCCCCCCCCCCC[N+]1(C)CCCCC1 | 79.4 | – | – | – | – | 72.6 | –
COc1cccc(C(=S)N2CCOCC2)c1OS(=O)(=O)c1ccc(Cl)cc1 | – | – | – | – | – | · | ·
CCCCn1c(N)c(N(CCOC)C(=O)c2cc(-c3ccco3)nc3ccccc23)c(=O)[nH]c1=O | 41.5 | – | · | – | – | 29.8 | –
SMILES | APOBEC3A inh | Yeast superoxide | PfM18AAP inh | PfG6PD inh | A3G deaminase | A3A conf | UDG ctr A3A
CCn1c(=O)c2c(nc(SCC(=O)Nc3ccccc3)n2C)n(C)c1=O | – | – | – | – | – | · | ·
COC(=O)c1ccc(N2NC(=O)/C(=C/c3ccc(-c4ccc(Cl)c(C(=O)O)c4)o3)C2=O)cc1 | 59 | · | – | – | – | 70 | –
CCCn1c2c(c(=N)c3c1CCC3)CCCC2 | 92 | – | – | – | – | 77 | –
CC1(C)CC(N2CCCC2)=CC(=[N+]2CCCC2)C1 | 66 | – | – | – | – | 72 | –
CN(C)c1ccc(N2C(=O)CC(Nc3ccc(N4CCOCC4)cc3)C2=O)cc1 (stereo unspecified) | – | – | – | – | – | · | ·
Cc1cc(NS(=O)(=O)c2ccc(NC(=O)c3cnc(Cl)c(Cl)c3)cc2)nc(C)n1 | – | – | · | – | – | · | ·
CC1(C)CC(=O)C2=C(C1)NC(SCC(=O)Nc1ccccc1)=C(C#N)C21CCCCC1 | – | – | – | – | – | · | ·
C[N+](C)(C)CCN1C(=O)CSC1=O | 55 | – | – | – | – | 48 | –
CCn1c(C)[n+](CCOCC[n+]2c(C)n(CC)c3cc(Cl)c(Cl)cc32)c2cc(Cl)c(Cl)cc21 | 78 | – | – | – | – | 88 | –
CC(C)N1C(=O)CC2(CC[N+](C)(CCOC(=O)C(c3ccccc3)c3ccccc3)CC2)C1=O (stereo unspecified) | 59.8 | – | – | – | – | 26.7 | –
CC1CCN(C(=O)CCc2ccc(S(=O)(=O)NC(C)C)cc2)CC1 | 50.7 | – | – | – | – | – | –
CC[n+]1c(/C=C(\C)Nc2ccccc2)sc2ccccc21 | · | – | – | – | · | · | ·
O=C(NCCN1CCOCC1)Nc1ccccc1 | – | – | – | – | – | · | ·
Cc1ccc(CSc2nnc(-c3ccc4c(c3)OCO4)o2)cc1 | – | – | – | – | – | · | ·
COc1cc(OC)c2ccc(=O)oc2c1C(CC(=O)N1CCCC(C)C1)c1ccc2c(c1)OCO2 (stereo unspecified) | – | – | · | – | – | · | ·
NS(=O)(=O)c1ccc(CCNCc2ccccc2OCc2ccc(Cl)cc2)cc1 | – | – | – | – | – | · | ·
COc1ccc(C(C(=O)NCCC(C)C)N(CCO)C(=O)c2snc(C(N)=O)c2N)cc1 (stereo unspecified) | 77 | – | – | – | – | – | ·
Cn1c(-[n+]2c(-c3ccccc3)cc(-c3ccccc3)cc2-c2ccccc2)nc2cc([N+](=O)[O-])ccc21 | 46 | – | – | – | – | 56 | –
Cc1cc(N2CCCC2)ccc1/C=C1\NC(=S)N(C)C1=O | – | – | – | – | – | · | ·
COCCN(C(=O)c1cc(-c2ccco2)nc2ccccc12)c1c(N)n(Cc2ccccc2)c(=O)[nH]c1=O | 45.7 | – | · | – | – | 32.1 | –
CC[n+]1ccc2cc(OC)c(OC)cc2c1Cc1ccc(OC)c(OC)c1 | 69 | – | – | – | – | 43 | ·
N#Cc1ccncc1Sc1ccc(Cl)cc1 | – | – | – | – | – | · | ·
COc1cc(OC)cc(C(=O)O/N=C(\N)c2cccc(C)c2)c1 | – | – | – | – | – | · | ·
CCOC(=O)Cn1c(C)[n+](C)c2cc(Cl)c(Cl)cc21 | 87 | – | – | – | – | 81 | –
